Screen size: about 390,000 compounds; about 4,000 (1%) were called active. Inconclusive results (about 4%) are left out. This excerpt belongs to a sample that is enriched for actives. A number with no mark means an inactive call. The call rests on the fitted dose curve; in most records, active means well fitted inhibition curve with a large enough effect; inconclusive means small, poorly fitted or top-dose-only effect; inactive means no such curve, though single readings can be large or run the other way.
Target: Thioredoxin reductase 1, cytoplasmic (Rattus norvegicus) (UniProt O89049)
Sequence (O89049 whole entry, looked up): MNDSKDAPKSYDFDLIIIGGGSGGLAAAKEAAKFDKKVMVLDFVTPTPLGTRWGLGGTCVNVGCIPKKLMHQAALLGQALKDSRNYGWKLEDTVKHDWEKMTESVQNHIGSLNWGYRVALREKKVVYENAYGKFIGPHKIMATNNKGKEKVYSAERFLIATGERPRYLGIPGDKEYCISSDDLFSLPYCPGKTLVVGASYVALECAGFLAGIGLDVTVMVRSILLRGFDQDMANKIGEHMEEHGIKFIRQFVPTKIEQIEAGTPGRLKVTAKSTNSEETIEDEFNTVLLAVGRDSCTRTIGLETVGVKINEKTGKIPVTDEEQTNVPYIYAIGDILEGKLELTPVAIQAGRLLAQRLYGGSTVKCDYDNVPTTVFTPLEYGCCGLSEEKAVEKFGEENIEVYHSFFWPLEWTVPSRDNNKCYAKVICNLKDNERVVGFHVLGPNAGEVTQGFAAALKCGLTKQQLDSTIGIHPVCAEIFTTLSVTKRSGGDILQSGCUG
Test: qHTS Assay for Inhibitors of Mammalian Selenoprotein Thioredoxin Reductase 1 (TrxR1): qHTS; further: nearly all actives have a fitted effect of over 65% in size
Conditions: recombinant rTrxR1, NADPH fluorescence consumption, selenite substrate; series mostly up to 114 µM; activity change, negative = inhibition: at the top concentration
In short: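 Rat TrxR1 (90 nM in the dispensed reagent) was pre-reduced with 400 uM NADPH for 5 min at room temperature, then incubated with compound for 15 min. After 400 uM selenite was added, NADPH fluorescence (Ex 340/Em 450 nm) was followed for 8 min.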
On the % scale 0 is the no-effect control and ±100 the full control effect; potency means the concentration at half of the fitted maximal effect.

Compound | activity change, negative = inhibition | Potency
CCOc1ccc(C(CC(=O)O)NC(=O)COc2ccccc2)cc1 (stereo not drawn) | 1.01% [at 57.1 µM] | 
CCOC(=O)c1c(NC(=O)c2ccc(S(=O)(=O)N3CCCC(C)C3)cc2)sc2c1CCN(C(C)C)C2 (stereo not drawn) | 12.5% [at 57.1 µM] | 
Cc1ccc(-c2nnc(SCC(=O)NCc3ccccc3)nc2-c2ccc(C)cc2)cc1 | 20.8% [at 57.1 µM] | 
Cc1cc(NC(=O)CCS(=O)(=O)c2ccc(F)cc2)no1 |  | 44.7 µM (active)
C=C(C)C(=O)O[C@H]1C/C(C)=C\C(=O)/C=C(\C)[C@H](O)[C@@H]2OC(=O)C(=C)[C@@H]21 |  | 39.8 µM (active)
COc1cc(NC(=O)c2noc3c2CSc2ccccc2-3)cc(OC)c1OC |  | 14.1 µM (active)
Cc1ccc(OCCn2c(CNc3ccccc3C)nc3ccccc32)cc1 | 14.2% | 
O=C(C1COc2ccccc2O1)N(Cc1cccnc1)c1nc2c(F)cc(F)cc2s1 (stereo not drawn) | 23.2% [at 57.1 µM] | 
O=C1/C(=C\c2cccnc2)CN(Cc2ccccc2)C/C1=C\c1cccnc1 |  | 50.1 µM (active)
Cc1ccc(OCC(=O)Nc2cccc3c2CCCC3)cc1C | 7.88% | 
Cc1ccc2oc(C(=O)Nc3ccc(S(=O)(=O)N4CCCCCC4)cc3)cc(=O)c2c1 | 24.7% | 
CCOc1ccc(NC(=S)NC(=O)/C=C/c2ccc(OC)cc2)c([N+](=O)[O-])c1 | -2.01% | 
O=C(NC(=S)Nc1cccc(-c2ccc(CO)o2)c1)c1cccs1 |  | 39.8 µM (active)
Cc1ccccc1C(CC(=O)c1cccs1)C(C#N)C#N (stereo not drawn) |  | 10 µM (active)
Cc1nnc(SCCCCSc2nnc(C)c(=O)[nH]2)[nH]c1=O | 12.5% [at 11.4 µM] | 
CCOc1cccc(NC(=O)CSc2ncc(-c3ccc(Cl)cc3)[nH]2)c1 | 3.45% | 
Clc1ccccc1CSc1nnc(-c2ccco2)c(-c2ccco2)n1 |  | 5.01 µM (active)
Cc1ccc(NS(=O)(=O)c2ccc3c(c2)CC(=O)N3)cc1Cl | 9.35% | 
C=C(Br)CN1CCN(CC(=C)Br)CC1 |  | 12.6 µM (active)
CCC(=O)Nc1cccc(-c2nc3cc(C)ccc3o2)c1 | 34.9% [at 57.1 µM] | 
COc1ccc(CCn2cc3c(c2-c2ccc(Br)cc2)c(=O)n(C)c(=O)n3C)cc1OC | 19.2% | 
Cc1cc(NC(=O)CCC(=O)N(CC(=O)NC2CCCC2)c2ccc(F)cc2)no1 | 27.1% [at 57.1 µM] | 
CC1CCCCN1Cc1c(O)ccc2c(=O)c(-c3cccc(Cl)c3)c(C(F)(F)F)oc12 (stereo not drawn) | -4.93% | 
COc1ccc(S(=O)(=O)N/N=C\c2ccc(OC)c(COc3ccc(C)cc3[N+](=O)[O-])c2)cc1 | -5.22% | 
Nc1ncnc2c1c(I)cn2[C@@H]1C[C@H](N)[C@@H](O)[C@H]1O | 15.3% [at 57.1 µM] | 

Compound | activity change, negative = inhibition | Potency
Cc1c(Cl)cccc1NC(=O)CCS(=O)(=O)c1ccc2c(c1)oc(=O)n2C | 0.617% | 
C/C=C\C=C\C(=O)N1CC2(CC(c3cccc(NC(=O)/C(C)=C\C)c3)=NO2)C[C@H]1C(N)=O (stereo partly drawn) |  | 50.1 µM (active)
Cc1cc[n+](C2CCCCC2)cc1 | 16.9% | 
COc1ccc(NC(=O)C(c2ccccc2)N2Cc3ccccc3C2=O)cc1 (stereo not drawn) | 31.3% [at 57.1 µM] | 
Cc1cccc(N2CCN(C(=O)c3ccc4c(c3)CCN4S(=O)(=O)c3ccccc3)CC2)c1C | 23.9% | 
Cc1cccc(-c2nnc(SCC(=O)N3CCCc4ccccc43)o2)c1 | -0.491% | 
CCc1nn(CC(=O)Nc2cccc(C)c2C)c(=O)c2cc3sccc3n12 | 12.2% | 
O=C1CCC[C@@H]2C[C@@]3(C[C@@H]4CCN1[C@H]24)Nc1ccccc1NC3=NCc1ccccc1 | 11.3% | 
Cc1cccc([C@H]2[C@@H]3C=CC[C@@H](C)[C@@H]3C(=O)N2Cc2ccccc2)c1 |  | inactive
Cc1ccc(C)c(NC(=O)C2Cc3ccccc3CN2C(=O)OCc2ccccc2)c1 (stereo not drawn) | 0.243% | 
COc1ccc(C)cc1-n1c(-c2ccc(C)cc2)cc2c1CC(C)(C)CC2=O | 19% | 
CC(C)c1ccc(NC(=O)CN(C)S(=O)(=O)c2ccc3c(c2)c(=O)n(C)c(=O)n3C)cc1 | -3.44% | 
CC(C)N(C(=O)CN1CCN(S(=O)(=O)c2ccc(Br)s2)CC1)C(C)C | -0.117% | 
CC(C)c1ccc(C2C(C(=O)c3ccco3)=C(O)C(=O)N2CC2CCCO2)cc1 (stereo not drawn) | -3.52% | 
COc1ccc(-c2c3c(=O)n(C)c(=O)n(C)c3c3c(C)nc4ccccc4n23)cc1 | 33.4% | 
Cc1ccc(CCNC(=O)c2ccc3c(c2)N(Cc2cc(C)ccc2C)C(=O)c2ccccc2S3=O)cc1 (stereo not drawn) | 33.3% | 
CC(C)(C)OC(=O)N(Cc1ccco1)S(=O)(=O)c1ccccc1Br | -3.07% | 
O=C(CCS(=O)(=O)c1cc(Br)cc2c1N(C(=O)C1CC1)CC2)Nc1ccc(C(F)(F)F)cc1 | 13.6% | 
Cc1cccc(-n2ccnc2SCC(=O)Nc2cc(C(F)(F)F)ccc2Cl)c1 | 24.2% [at 57.1 µM] | 
COc1ccccc1NC(=O)N(O)C1(C#N)CCCCC1 | 0.82% | 
COc1ccc(/C=C(\NC(=O)c2ccc(OCC(C)C)cc2)C(=O)OCc2ccco2)cc1 | -27.7% | 
Cc1ccc(/C=C/C(=O)OCC(=O)NCc2ccc(Cl)cc2)o1 | -13.7% | 
CN(C)S(=O)(=O)c1ccc(C(=O)N(Cc2cccnc2)c2nc3c(F)cc(F)cc3s2)cc1 | 1.57% [at 57.1 µM] | 
CNC(=O)NC(=O)CSc1nnc(-c2ccc(F)cc2)n1CC1CCCO1 (stereo not drawn) | 22.1% [at 57.1 µM] | 
Cc1ccc2nc(CNC(=O)c3ccccc3)[nH]c2c1 | 14.3% | 

Compound | activity change, negative = inhibition | Potency
CC(C)(C)c1ccc(C(=O)C[N+]2(C)CCCc3ccccc32)cc1 (stereo not drawn) | 7.97% | 
CN1CCN(c2oc(-c3ccc(COc4ccc(Cl)cc4)o3)nc2C#N)CC1 | 17.5% | 
COc1ccc(-c2nc(C)c(CCNC(=O)c3ccc(C(F)(F)F)cc3)s2)cc1OC | 14.7% [at 57.1 µM] | 
CCOc1ccc(NC(=O)c2ncoc2-c2ccco2)cc1 | 7.87% [at 57.1 µM] | 
Cc1cc(C)c2c(n1)nn1c(-n3ccnc3)cc(C)nc21 |  | 8.91 µM (active)
c1ccc(C2CNCc3c2ccc2ccccc32)cc1 (stereo not drawn) |  | 79.4 µM (active)
C[N+]1(CC(=O)c2cccs2)CCOCC1 | 0.401% | 
CCOC(=O)/C=C/C(=O)OCC(=O)NC(c1ccccc1)c1ccccc1 |  | 28.2 µM (active)
CC1(C)C(=O)Nc2ccccc2N1C(=O)COC(=O)Cn1cnc2ccccc2c1=O | 10.6% | 
COc1cn(CC(=O)Nc2cccc(C)c2C)c(CN2CCCCC2)cc1=O | 8.52% [at 57.1 µM] | 
CCOc1ccc(-c2cc3c(=O)n(CC(=O)NCc4ccc(OC)cc4)ccn3n2)cc1 | 22.5% [at 57.1 µM] | 
Oc1ccc(N2CCN(C(=S)NCc3ccccc3)CC2)cc1 | 1.02% [at 57.1 µM] | 
Cc1ccccc1-c1nc(CS(=O)(=O)CC(=O)N2CCc3ccccc3C2)c(C)o1 |  | 7.94 µM (active)
O=C1CN(Cc2ccccc2)S(=O)(=O)c2ccccc21 | -21.6% | 
CCN1CCC2(CC1)N=C(c1ccc(F)cc1)C(=S)N2C(=O)c1ccc(C)cc1 |  | 15.8 µM (active)
CCOC(=O)c1[nH]c(C)c(CCC(=O)N2CCN(c3ccccc3)CC2)c1C | 16% [at 57.1 µM] | 
COc1ccc(-c2nc(CS(=O)CC(=O)NCc3ccccn3)c(C)o2)cc1 (stereo not drawn) |  | 7.08 µM (active)
CC(=O)NC(CC(=O)Nc1nc(-c2ccccc2)c(C(C)=O)s1)c1ccccc1 (stereo not drawn) | 24.1% | 
NC(=O)C1CCN(C(=O)c2ccc(F)c(S(=O)(=O)N3CCOCC3)c2)CC1 | 14.1% | 
O=C(NCc1ccc(F)cc1)c1ccc(Cn2c(SCc3ccc(F)cc3)nc3cccnc32)cc1 | 16.5% | 
Cc1cccc(N2CCN(C3=C(c4ccccc4)C(=O)c4ccccc43)CC2)c1C | 3% | 
COc1ccccc1-c1noc(CSc2nnc(-c3ccccc3)n2-c2ccc(C)c(C)c2)n1 | 16.3% | 
CCOc1ccc(CNC(=O)c2ccc(CS(=O)c3ccccc3)o2)cc1 (stereo not drawn) | 21.2% | 
O=C(NCCC1=CCCCC1)c1ccc2c(c1)N(Cc1ccccc1F)C(=O)c1ccccc1S2(=O)=O | 41.9% | 
Cc1cc(C)c2c(NC(=O)C3CC3)nn(C)c2n1 | 39% | 

Compound | activity change, negative = inhibition | Potency
CSc1ccccc1N1CCN(CCCCCC(=O)NC2CCCc3ccccc32)CC1 (stereo not drawn) | 9.9% [at 57.1 µM] | 
C/C(=N/Nc1nc(-c2ccccc2)c(CC(=O)O)s1)c1ccccc1 |  | 5.62 µM (active)
Cc1nn2c3cc(N4CCOCC4)ccc3nc2c2ccccc12 | -2.61% | 
CC(C)(C)c1ccc(C(=O)C[n+]2cccc3cc(Cl)ccc32)cc1 | 6.36% | 
COc1cc(NC(=O)CN2CCN(S(=O)(=O)c3ccc(Br)cc3)CC2)cc(OC)c1 | 11.8% | 
COc1ccc(CCNC(=O)CCCn2c(=O)c3ccccc3n(Cc3ccc(F)cc3Cl)c2=O)cc1OC | 13.4% | 
Cc1ccc(C)c(Cn2c(CCCNC(=O)C3CCCCC3)nc3ccccc32)c1 | 2.37% | 
O=c1[nH]c2cc(Br)ccc2n2cccc12 | 10.7% | 
Cn1c(=O)c(Sc2ccc(Cl)cc2)c(O)c2ccccc21 | 7.28% [at 57.1 µM] | 
Cc1ccc(Cc2cnc(N)s2)o1 |  | 22.4 µM (active)
Cc1c(CCO)sc[n+]1CC(=O)c1ccc2ccccc2c1 | 14% | 
COc1ccccc1CNC(=O)CS(=O)(=O)c1cccc2nsnc12 | 5.68% [at 57.1 µM] | 
COc1ccc(C(=O)COC(=O)COc2ccc(C)c(C)c2)cc1 | -3.4% | 
O=C(OCCN1C(=O)c2ccccc2C1=O)Oc1ccccc1 | 29.4% | 
O=C(c1ccc(Oc2ccc(Cl)cc2)c([N+](=O)[O-])c1)N1CCCC1 | 14.8% | 
CC1(C)C/C(=N/Nc2ccc([N+](=O)[O-])cc2[N+](=O)[O-])C(C)(C)O1 | 12.7% [at 57.1 µM] | 
CCCCCCCNc1ccc(/C=C/c2ccnc3ccccc23)cc1 |  | inactive
c1ccc(CSc2nnc(-c3ccco3)c(-c3ccco3)n2)cc1 |  | 2.51 µM (active)
COc1ccccc1NC(=O)c1cc(C2CC2)nc2c1c(C)nn2-c1ccc(C)cc1 | 8.82% | 
COc1cccc(C2C(C(=O)Nc3ccc(C)cc3C)=C(C)Nc3c(C(=O)Nc4ccccc4)cnn32)c1 (stereo not drawn) | 2.63% | 
CCOC(=O)c1ccc(NC(=O)C2CC(=O)NC(=Nc3ccc(C)c(C)c3)S2)cc1 (stereo not drawn) | 3.72% | 
Cc1cccc(-n2ncc(C(=O)N3CCN(c4ccc(Cl)cc4)CC3)c2C2CCN(C(=O)OC(C)(C)C)CC2)c1 | 5.36% | 
Cc1ccc(C)c(NC(=O)Cn2ccn(-c3ccc(F)cc3)c(=O)c2=O)c1 | 7.31% | 

Reference: PubChem BioAssay AID588453 (National Center for Advancing Translational Sciences (NCATS), 2011)
